# Laboratory results published in PubChem BioAssay (NCATS).
# Inconclusive results are not listed. Values without a mark were called inactive. Activity calls are given as the source filed them. Calls come from the whole dose curve; as a rule, active = well fitted cell-killing curve with a large enough effect; inconclusive = small, poorly fitted or top-dose-only effect, or effect the other way; inactive = flat fitted curve, though single readings scatter.
# Test: qHTS for Inhibitors of ATXN expression: Validation of Cytotoxic Assay (AID 588349)
# Conditions: cytotoxicity counter-screen for ATXN expression inhibitors, cell viability; series mostly up to 57.1 µM; activity change, negative = cytotoxicity: at the top concentration
# Source text: Spinocerebellar ataxia type 2 (SCA2) is a multisystem neurodegenerative disease caused by a dominantly-acting mutation leading to expansion of a polyQ domain in the ataxin-2 protein (ATXN2). SCA2 patients develop progressive ataxia and later lose function in other neuronal systems. Prominent parkinsonian signs develop in some patients. Similar to many neurodegenerative disorders, no symptomatic or disease-modifying treatments are known.
# The primary objective of project is to identify compounds inhibiting ATXN2 expression and to test them for efficacy in SCA2 mouse models. To this end, in a collaboration between Dr. Daniel Scoles and scientists at NCGC, a cell-based assay adapted to high-throughput screening has been developed to screen the NIH Molecular Libraries Small Molecule Repository (MLSMR). Confirmed qHTS active compounds will be tested for toxicity against the human neuron-like SH-SY5Y cell line. This line is the parental cell type used to generate the transgenic line used in the primary assay, and so should provide an isogenic control to test the inherent toxicity of qHTS actives.
# NIH Chemical Genomics Center [NCGC]
# NIH Molecular Libraries Probe Centers Network [MLPCN]
# Assay Submitter (PI): Stefan Pulst and Daniel Scoles, University of Utah
# […] cultured cells will be dosed with titrated compounds and incubated for 72 hr at 37 degrees C. Toxicity will be assessed using the CellTiter Glo kit (Promega), which uses intracellular ATP concentration as a viability marker.
# % is set by controls: 0 for no effect and ±100 for the full control effect; potency is the fitted concentration of half-maximal effect.
SMILES,"activity change, negative = cytotoxicity [%]",Potency
O=C(O)/C=C/C(O)c1ccc(Cl)cc1 (stereo not given),-9.32,–
OCC1O[C@H](O)C(Cl)C(O)C1O (stereo not given in full),5.2,–
CCCCCCCC/C=C\CCCCCCCC(=O)NCCO,-13.7,–
CC(=O)SCC[N+](C)(C)C,-0.855,–
NC[C@H]1O[C@@H](n2cnc3c(N)ncnc32)[C@H](O)[C@@H]1O,-7.3,–
C#C[C@]1(O)CC[C@H]2[C@@H]3CCC4=Cc5oncc5CC4(C)[C@H]3CCC21C (stereo not given in full),-12.9,–
C[C@@H](CN1CCC(Cc2ccccc2)CC1)[C@@H](O)c1ccc(O)cc1,-14.7,–
C[N+]1(C)CCC(OC(=O)C(c2ccccc2)c2ccccc2)CC1,10.4,–
Cn1c(=O)c2[nH]c(-c3ccccc3)nc2n(C)c1=O,-4.2,–
CO/N=C(\C(=O)N[C@@H]1C(=O)N2C(C(=O)O)=C(COC(C)=O)CS[C@H]12)c1csc(N)n1,-7.88,–
N.N.O=C(O)C1(C(=O)O)CCC1.[Pt],1.94,–
Cc1ccc(C(=O)O[C@H](C(=O)O)[C@@H](OC(=O)c2ccc(C)cc2)C(=O)O)cc1 (tested in a mixture with another compound),-5.7,–
CN(C)CCCO[C@@H]1[C@H]2OC(C)(C)O[C@H]2O[C@@H]1[C@H](O)CO,-7.95,–
N=c1ccn2c(n1)O[C@H]1[C@H](O)[C@@H](CO)O[C@H]12,-14.9,–
S=C(S)OC1CC2CC1C1CCCC21 (stereo not given),-27.3,–
NCC1OC(O[C@H]2[C@H](O)[C@@H](OC3C(O)C(N)CC(N)C3OC3OC(CO)C(O)C(O)C3N)O[C@@H]2CO)C(N)C(O)C1O (stereo not given in full),-11.7,–
CN(C)c1nc(N)c(C(=O)N=C(N)N)nc1Cl,-16.5,–
Clc1ccc(N2CCN(Cc3c[nH]c4ncccc34)CC2)cc1,-19,–
NCCSSCCN,0.79,–
CNC(=O)[C@H]1O[C@@H](n2cnc3c(NCc4cccc(I)c4)ncnc32)[C@H](O)[C@@H]1O,-18,–

SMILES,"activity change, negative = cytotoxicity [%]",Potency
NC(=O)C(=O)O,-8.6,–
CC1(C)CCC=[N+]1[O-],-5.33,–
C[N+](C)(CCCCCC[N+](C)(C)CCCN1C(=O)c2cccc3cccc(c23)C1=O)CCCN1C(=O)c2cccc3cccc(c23)C1=O,-3.14,–
O=C(c1ccc(OCCCc2cnc[nH]2)cc1)C1CC1,-16.6,–
CC(C)NC[C@H](O)COc1cccc2[nH]ccc12,-16.7,–
O=C1NC(=O)/C(=C/c2ccc3nccnc3c2)S1,-20.2,–
CCNC(=O)[C@H]1O[C@@H](n2cnc3c(N)nc(NCCc4ccc(CCC(=O)O)cc4)nc32)[C@H](O)[C@@H]1O,1.17,–
O=C(Nc1cccc(C(=O)Nc2ccc(S(=O)(=O)O)c3cc(S(=O)(=O)O)cc(S(=O)(=O)O)c23)c1)Nc1cccc(C(=O)Nc2ccc(S(=O)(=O)O)c3cc(S(=O)(=O)O)cc(S(=O)(=O)O)c23)c1,-14.4,–
NC(=S)c1ccc[n+]([C@@H]2O[C@@H](COP(=O)([O-])OP(=O)(O)OC[C@H]3O[C@@H](n4cnc5c(N)ncnc54)[C@H](OP(=O)(O)O)[C@@H]3O)C(O)C2O)c1 (stereo not given in full),-8.43,–
N#C/C(=C\c1ccc(O)c(O)c1)C(=O)c1ccc(O)c(O)c1,-27.7,–
O=C(O)CC[C@@H](C(=O)O)N1C(=O)c2ccccc2C1=O,8.3,–
O=[N+]([O-])c1ccc(CSc2ncnc3c2ncn3[C@@H]2O[C@H](CO)[C@@H](O)[C@H]2O)cc1,-5.63,–
CN(C)C(N)=NCCC[C@H](N)C(=O)O,-1.27,–
Brc1c(Br)c(Br)c2n[nH]nc2c1Br,-15.6,–
CCCCCCCCCCCCCCCCCC(=O)NCC(COP(=O)([O-])OCC[N+](C)(C)C)OCC (stereo not given),–,17.8 µM (active)
O=C(O)c1cc(=O)c2c(Cl)cc(Cl)cc2[nH]1,-12.7,–
O=C(c1ccc(Cl)cc1)N1CCN(c2ccc([N+](=O)[O-])c3ncccc23)CC1,-12.6,–
CCCCC/C=C\CC(O)/C=C/c1cccc(CC(O)CCCCO)n1 (stereo not given),-20.7,–
CN1CC(=O)N/C1=N/C(=O)Nc1cccc(Cl)c1,-15.1,–
CCCCC#Cc1nc(NC)c2ncn([C@@H]3O[C@H](CO)[C@@H](O)[C@H]3O)c2n1,-16.5,–
